Laboratory results from PubChem BioAssay (Tox21).
Records with an inconclusive call do not appear. Entries that show only a call come without a potency. A number with no mark means an inactive call. Activity calls are given as the source filed them. The call rests on the fitted dose curve; in most records, active means well fitted cell-killing curve with a large enough effect in the repeat runs; inconclusive means weak or mixed curves, or effect the other way; inactive means flat fitted curve, though single readings scatter.

Experiment: qHTS assay to identify small molecule agonists of the constitutive androstane receptor (CAR) signaling pathway - cell viability counter screen (AID 1224836); further: nearly all actives have a fitted effect of over 45% in size
Conditions: HepG2-CYP2B6-hCAR viability, CellTiter-Fluor, 23 h, PK11195 added to every well; series mostly up to 92.4 µM
Description: U.S. Tox21 Program National Center for Advancing Translational Sciences [NCATS] NIH Chemical Genomics Center [NCGC] U.S. Environmental Protection Agency [EPA] National Institutes of Environmental Health Sciences [NIEHS] National Toxicology Program [NTP] U.S. Food and Drug Administration [FDA] Tox21 Assay Overview: The constitutive androstane receptor (CAR) is a nuclear receptor which regulates multiple drug metabolizing enzymes (DMEs) and transporters. Activating CAR will generally increase the transcription and subsequent translation of CYP2B6 and CYP3A4. These two DMEs represent about 50% of the drug metabolizing potential in the body. […] Recently, there have also been studies performed indicating CARs role in energy metabolism and cancer therapy. Therefore, inducing CARs activity could have a potential effect on diabetes and cancer. Identifying environmental toxins and compounds which modulate CAR, through the use of the Tox21 10K compound collection, will be an important step in determining the toxicity and potential therapeutic effects these factors will have on the human body. To differentiate true CAR agonists from cytotoxic substances, the assay is multiplexed with a cell viability assay.
Tox21 Assay Protocol Summary: A double-stable (hCAR and CYP2B6-2.2kb) transfected cell line, derived from human hepatoma (HepG2) cells, was utilized for the duration of the quantitative high-throughput screens. The HepG2-CYP2B6-hCAR cells were dispensed at 2500 cells/4 uL/well in 1536-well white solid bottom plates using a Multidrop Combi. After the assay plates were incubated at 37 C/5% CO2 for 4 hrs, 23 nL of compounds at 15 concentrations (from 5-48 columns) or positive control (from 1 to 4 columns) were transferred to the assay plates using a Pintool station. One uL of PK11195 (final concentration = 0.75 uM) was added, using a Flying Reagent Dispenser, inside each well. After a 23 hr incubation period at 37 C/5% CO2, 1 uL of CellTiter-Fluor reagent was added into each well of the assay plates using a Flying Reagent Dispenser. The fluorescence intensity in the plates was then measured using a ViewLux plate reader.
Potency means the concentration at half of the fitted maximal effect.

Compound | Potency | viability change, negative = cytotoxic
NCCCCCCNCCCCCCN | inactive | –
C=CC(=O)OCCN(CC)CC | inactive | –
CC(=O)OC1CCCCC1 | inactive | –
OCCN1CN(CCO)CN(CCO)C1 | inactive | –
C=C(C)C(=O)OCCC[Si](Cl)(Cl)Cl | inactive | –
CCN=C1C=CC(=C(c2ccc(N(CC)CC)cc2)c2ccc(N(CC)CC)cc2)c2ccccc21 | 6.08 µM (active) | –
CCOC(=O)CC(C)O (stereo not given) | inactive | –
COC(=O)[C@]1(C)CCC[C@@]2(C)[C@H]1CC=C1C=C(C(C)C)CC[C@@H]12 | inactive | –
CCCCCCCCCC(=O)N(C)C | inactive | –
CCC1CCCCC1 | inactive | –
CO[C@H]1C=CO[C@@]2(C)Oc3c(C)c(O)c4c(O)c(cc(O)c4c3C2=O)NC(=O)/C(C)=C\C=C/[C@H](C)[C@H](O)[C@@H](C)[C@@H](O)[C@@H](C)[C@H](OC(C)=O)[C@@H]1C | 61.6 µM (active) | –
CCN(CC)c1ccc(N)cc1 | 31.5 µM (active) | –
O=C(O)c1cccc(Cl)n1 | inactive | –
C=C(C)CCCC | inactive | –
CC(COC(=O)c1ccccc1)OC(=O)c1ccccc1 (stereo not given) | inactive | –
C[Si](C)(C)Cl | inactive | –
CCc1c(C(=O)O)c(=O)cnn1-c1ccc(Cl)cc1 | inactive | –
O=C(O)Cc1ccc(OCCNC[C@H](O)c2ccccc2)cc1 | inactive | –
C=CC(C)C#N (stereo not given) | inactive | –
CCOC(=O)C1=C(C)NC(C)=C(C(=O)OCC)C1c1ccccc1/C=C/C(=O)OC(C)(C)C | inactive | –

Compound | Potency | viability change, negative = cytotoxic
C#CC(O)CCC (stereo not given) | inactive | –
C/C=C/C(=O)C1=C(C)CCCC1(C)C | inactive | –
CCCCOCC | inactive | –
C=C[C@](C)(O)CC[C@@H]1[C@@]2(C)CCCC(C)(C)[C@@H]2CC[C@@]1(C)O | 61.1 µM (active) | –
CC(C)CCOCCC(C)C | inactive | –
CO[Si](CCCNCCNCCN)(OC)OC | inactive | –
Cc1ccc(O)cn1 | inactive | –
CCC(=O)OCCc1ccccc1 | inactive | –
c1cc2c3c(c1)ccc1cccc(c13)C2 | inactive | –
CCCCCCCC(OC)OC | inactive | –
CC(C)=CCCC(C)O (stereo not given) | inactive | –
CCN1CCN(c2cc(-c3ccc(F)cc3)c3c(n2)CCCCCC3)CC1 | – | 4.47% [at 19 µM]
N[C@@H](CSSC[C@H](N)C(=O)O)C(=O)O | – | 5.67% [at 0.349 µM]
Cc1ccc2ccc3cccc4ccc1c2c34 | inactive | –
C=CC(=C)CCC=C(C)C | inactive | –
CC1=CCC(=O)O1 | inactive | –
CCOC(=O)N1CCC(=C2c3ccc(Cl)cc3CCc3cccnc32)CC1 | inactive | –
Nc1ncnc2c1ncn2[C@@H]1O[C@H](COP(=O)(O)O)[C@@H](O)[C@H]1O | inactive | –
CCOC(=O)[C@@](C)(N)Cc1ccc(O)c(O)c1 | inactive | –
CCCCCCCCCCCCCC[n+]1ccccc1 | 7.7 µM (active) | –
